This is a sample that favours compounds with a hit; in the whole collection about 2.3% have one here.
Tau fibril ThT = qHTS for Inhibitors of Tau Fibril Formation, Thioflavin T Binding; recombinant tau K18 P301L, heparin-induced fibrillization, ThT fluorescence; AID 1460, 2008; actives 2.1% (n = 270,000); Potency, µM (series often up to 57.4 µM), inactives show at the highest dose activity, negative = inhibition, usual class: inhibitors; Microtubule-associated protein tau (Homo sapiens), P10636; note: potency is the fitted concentration of half-maximal effect; nearly all actives have a fitted effect of over 55% in size
Target sequence (P10636 561-689 P618L limits assumed): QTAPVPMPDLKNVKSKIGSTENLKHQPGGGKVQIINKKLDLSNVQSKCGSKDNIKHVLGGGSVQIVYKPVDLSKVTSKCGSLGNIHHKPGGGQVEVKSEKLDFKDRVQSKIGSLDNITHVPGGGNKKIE
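Heparin-induced (20 uM) aggregation of recombinant human K18 P301L tau, 15 uM unlabeled with 0.24 uM labeled, pH 7 acetate buffer, 6 hr at 37 C with compound. Fibrils quantified by 30 uM ThT fluorescence after 1 hr ambient incubation.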
FBPA coupling cs = qHTS Assay for Inhibitors of Fructose-1,6-bisphosphate Aldolase from Giardia Lamblia: Coupling assay counterscreen; coupling enzyme system counterscreen, AmpLite Red fluorescence; activity change, negative = inhibition, % at 58.2 µM, hits read low; actives 0.67% (n = 290,000); AID 2472, 2010; in the data active = activity change below about -30%
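First, compound is pin-transferred into glyceraldehyde-3-phosphate coupling-enzyme reagent at 57.5 uM final and held 10 min at RT. Next, substrate, coupling system and AmpLite Red are added. After 20 min RT, fluorescence (525/598 nm) is read.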
Tau fluor cs = Counterscreen qHTS for Inhibitors of Tau Fibril Formation, Fluorescence Polarization; tau K18 P301L (four-repeat tau fragment) Alexa594 fluorescence, heparin fibrillization; Potency, µM (titrated, usually from 57.7 µM), for inactives: at the top dose activity change, negative = decrease; actives 0.93% (n = 280,000); note: potency is the fitted concentration of half-maximal effect; nearly all actives have a fitted effect of over 55% in size
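Human K18 P301L tau (15 uM unlabeled plus 0.24 uM Alexa 594-labeled, final) in 100 mM sodium acetate pH 7 was mixed with compound and 20 uM heparin and incubated 6 hr at 37 C.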
Tau FP inhib = qHTS for Inhibitors of Tau Fibril Formation, Fluorescence Polarization; Potency, µM (doses to about 57.7 µM), inactives show at the highest dose activity, negative = inhibition, actives largely listed as inhibitors; K18 P301L tau heparin fibrillization, Alexa594 FP, 6 h; AID 1468, 2008; actives 0.39% (n = 280,000); note: potency is the fitted concentration of half-maximal effect; nearly all actives have a fitted effect of over 55% in size
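Recombinant K18 P301L […], labeled with Alexa 594 at 0.24 uM over 15 uM unlabeled; heparin inducer 20 uM final; 37 C, 6 hr; FP endpoint.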
USP1 inh = Inhibitors of USP1/UAF1: Primary Screen; recombinant USP1/UAF1, Ub-Rhodamine cleavage fluorescence; Potency, µM (doses to about 57.1 µM), for the others: at the top dose activity change, negative = inhibition, hits mostly inhibitors; actives 0.23% (n = 390,000); AID 743255, 2014; note: potency is the fitted concentration of half-maximal effect; nearly all actives have a fitted effect of over 60% in size
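High-throughput fluorogenic screen: 1nM USP1/UAF1 complex, Ub-Rho substrate 150nM final, 50mM HEPES pH 7.8 with 0.5mM EDTA, 0.1 mg/ml BSA, 1mM TCEP and 0.01% Tween-20.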
Starred values were filed as active, the others as inactive; ? = inconclusive; . = no result shown; [ ] = remark or other dose. Unless noted, calls come from the whole dose curve; as a rule, active = well fitted curve in the direction sought with a large enough effect; inconclusive = small, poorly fitted or top-dose-only effect, or another doubt; inactive = no such curve, though single readings can be large; an effect the other way counts as inactive or inconclusive. % is set by controls: 0 for no effect and ±100 for the full control effect.

SMILES	Tau fibril ThT	FBPA coupling cs	Tau fluor cs	Tau FP inhib	USP1 inh
CC(Cc1cccs1)NC(=O)Nc1ccc(Cl)c(Cl)c1 (stereo not drawn)	-4%	-3	?	25µM*	-23%
CCC(C(=O)N1CCN(c2ccccc2)CC1)n1nc(C)c2sc3ccccc3c2c1=O (stereo not drawn)	-5%	.	-13%	-1%	-13%
O=C(Nc1ccc(N2CCOCC2)c(Cl)c1)c1cc2ccccc2o1	?	-33*	?	13%	-19%
Cc1ccc(N2NC(C)(c3cccs3)NC2=S)cc1 (stereo not drawn)	16µM*	0	?	-8%	-14%
COc1ccc(NS(=O)(=O)c2ccc3[nH]c4c(c3c2)CCCCC4)cc1	?	.	3.5µM*[quencher]	-11%	?
Cc1ccc(S(=O)(=O)N2CCCC2C(=O)OCc2ccccc2)cc1 (stereo not drawn)	-5%	2	-5%	0%	-11%
COC(=O)c1cc2sccc2n1CC(=O)Nc1ccc(C)cc1C	-7%	.	-7%	-1%	-16%
Cc1nc(S/C(=C/c2ccc(-c3cccc(Cl)c3)o2)C(=O)O)n[nH]1	2.8µM*	0	-25%	-4%	-19%
COc1ccc(-c2[nH]ncc2Oc2ccccc2OC)c(O)c1	-11%	-4	25µM*[quencher]	14%	-20%
Cc1ccc(S(=O)(=O)N(C(=O)c2ccco2)c2cc3sc(=O)oc3c3ccccc23)cc1	14µM*	-15	?	22µM*	-8%
COc1c(C)cc(S(=O)(=O)NCCc2c(C)[nH]c3ccccc23)c(C)c1C	?	.	16µM*[quencher]	?	-23%
CCOc1ccc(C(=O)c2cn(CC(=O)Nc3ccc(F)cc3)c3cc4c(cc3c2=O)OCO4)cc1	?	.	?	?	-10%
O=C(Nc1cccnc1)OCc1ccccc1	.	1	.	.	-28%
CC(C)=CCc1c(O)cc2oc(C)cc(=O)c2c1O	-2%	1	-12%	-1%	.
O=c1c(N2CCOCC2)nsnc1N1CCOCC1	5%	-54*	0%	-10%	-22%
CCN(c1ccccc1)c1nc(=O)c2cccnc2s1	-6%	2	-3%	1%	-18%
Nc1cc(N)cc(-c2nc3ccccc3[nH]2)c1	13µM*	-5	13µM*[quencher]	6%	-22%
NNC(=O)CN1C(c2cccc(Cl)c2)=Nc2ccc(Br)cc2C1c1ccccc1 (stereo not drawn)	-9%	-12	-10%	-5%	-12%
Cc1cc(S(=O)(=O)Nc2cccc([N+](=O)[O-])c2)c(C)s1	.	0	.	.	-7%
CCOC(=O)c1c(N)sc2c(OCC)c(Br)ccc12	?	-4	25µM*[quencher]	-1%	-18%
Fc1ccc(Nc2ncnc3ccc(-c4ccoc4)cc23)cc1	.	0	.	.	.
O=C(Oc1cccnc1)c1ccc([N+](=O)[O-])cc1	?	1	8.9µM*[quencher]	12%	2%
CCOc1ccccc1NC(=O)CCS(=O)(=O)c1cccs1	.	1	.	.	-18%
O=C(NCc1ccccc1)c1ccc2nccnc2c1	-7%	2	-6%	-5%	-9%
Cc1[nH]c2ccccc2c1C(=O)COC(=O)c1c(-c2c(F)cccc2Cl)noc1C	9%	-2	?	14µM*	-18%
CCOc1ccccc1C(=O)Nc1c[nH]c(=O)[nH]c1=O	.	-33*	.	.	-17%
CCOc1ccccc1NC(=O)c1c(NC(=O)c2cccc(C)c2)sc2c1CCC2	0%	.	-10%	?	-16%
Cc1ccc(C(=O)c2c(C)oc3c2C(=O)C(=O)c2ccccc2-3)cc1	3.5µM*	-79*	-27%	?	14µM*
CCOc1ccccc1C1C(C#N)=C(N)SC(N)=C1C#N	?	-31*	-17%	-5%	?

Assay outcomes deposited in PubChem BioAssay by National Center for Advancing Translational Sciences (NCATS).
